Source: PubChem (several laboratories)
BJeLR lethal – kills HRASV12-expressing BJeLR cells; BJeLR (HRASV12) viability, CellTiter-Glo ATP luminescence, 48 h; inhibition, % (test concentration not listed); 300,000 compounds, 0.17% hits; AID 1554; in the data active means inhibition above about 50%; inconclusive means no clear call, values can overlap the other calls
Bead autofluor – compound fluorescence in toxin protease inhibitor counterscreen | compound autofluorescence counterscreen, microsphere flow cytometry; hits give high values | fluorescence intensity (no concentration beside the values) | 360,000 compounds, 3.1% hits | AID 624483; in the data active means fluorescence intensity above about 16000; inconclusive means no clear call, values can overlap the other calls
BoNT A protease – blocks Botulinum neurotoxin A light chain protease; multiplex microsphere protease substrate cleavage, flow cytometry; inhibition, % at 10 µM; 360,000 compounds, 0.17% hits
Anthrax LF prot – inhibitors of Bacillus anthracis lethal factor protease | P15917 | multiplex microsphere protease cleavage assay, LF | inhibition, % at 10 µM | 360,000 compounds, 0.12% hits | AID 588501
Target sequence (P15917 whole entry, looked up): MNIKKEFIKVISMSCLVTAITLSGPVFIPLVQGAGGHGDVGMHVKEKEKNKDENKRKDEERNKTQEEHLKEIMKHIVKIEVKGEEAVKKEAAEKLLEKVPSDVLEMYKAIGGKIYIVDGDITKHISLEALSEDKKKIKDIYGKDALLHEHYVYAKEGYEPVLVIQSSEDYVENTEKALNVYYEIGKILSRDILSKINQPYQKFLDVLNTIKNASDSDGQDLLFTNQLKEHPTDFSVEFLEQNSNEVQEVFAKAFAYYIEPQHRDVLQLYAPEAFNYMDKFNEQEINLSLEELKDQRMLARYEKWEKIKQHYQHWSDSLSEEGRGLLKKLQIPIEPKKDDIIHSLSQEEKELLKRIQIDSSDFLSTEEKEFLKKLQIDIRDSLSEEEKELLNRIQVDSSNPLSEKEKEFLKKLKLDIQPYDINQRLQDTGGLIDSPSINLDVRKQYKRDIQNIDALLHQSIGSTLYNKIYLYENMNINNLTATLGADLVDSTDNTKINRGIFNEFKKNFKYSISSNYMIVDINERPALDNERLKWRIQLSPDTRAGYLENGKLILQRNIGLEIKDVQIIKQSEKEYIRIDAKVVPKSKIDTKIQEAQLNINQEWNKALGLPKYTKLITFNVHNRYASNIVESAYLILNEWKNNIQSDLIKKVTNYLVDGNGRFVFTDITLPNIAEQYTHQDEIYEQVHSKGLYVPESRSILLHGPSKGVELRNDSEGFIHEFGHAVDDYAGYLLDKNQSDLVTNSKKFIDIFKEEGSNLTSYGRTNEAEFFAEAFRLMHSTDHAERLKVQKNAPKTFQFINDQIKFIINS
BoNT F protease – BoNT F light chain protease inhibition; 360,000 compounds, 0.22% hits; AID 588497; Multiplex microsphere protease cleavage assay, flow cytometry; inhibition, % at 10 µM; in the data active means inhibition above about 35%, passing the limit was not always enough; inconclusive means no clear call, values can overlap the other calls
Of the large screens only hits and unclear results are named; the others gave an inactive call. Only some compounds are listed: those with a hit (about 3.5% of all), similar ones and a draw of the others. Unless noted, no stated cut-off is given here; in the data, active means inhibition above about 30%; inconclusive means no clear call, values can overlap the other calls; inactive means below that.

Cc1ccc2[nH]c(=O)c3cc(C(=O)NCCC(C)C)sc3c2c1	BoNT F protease 41.4
Cc1ccc(C(=O)N(CN2CCCC2=O)c2ccccc2)cc1	Bead autofluor inconclusive
Cc1cc(C)c2c(=O)n(CC(=O)Nc3cccc(Cl)c3C)sc2n1	BoNT A protease 54.1
Cc1cn2c(-c3cccnc3)nnc2s1	Bead autofluor 19239
CS(=O)(=O)Nc1ccccc1C(=O)Nc1cc(Cl)cc(Cl)c1	Bead autofluor 20510
COc1ccc(-c2cc(C(=O)N3CCCc4ccccc43)no2)cc1	Bead autofluor 22780, BoNT A protease inconclusive
CC12CN(NC(=O)c3ccccc3F)C3(C#N)CC1CCC23C (configuration not stated)	none
COc1ccccc1OCC(=O)NCC1CCCCC1	Bead autofluor 23960
Cc1csc(NC(=O)CCCSc2nc3ccccc3s2)n1	Bead autofluor 21652
O=C(COc1ccc(Br)cc1)Nc1ccccc1N1CCCC1	none
COc1cc(-c2coc3c(C(=O)NCc4ccc(C(F)(F)F)cc4)cccc23)ccc1O	none (no result: BJeLR lethal)
CCOc1ccc2nc(Nc3nc(CSc4nnnn4-c4ccccc4)cc(=O)[nH]3)nc(C)c2c1	Bead autofluor 20506, BoNT A protease inconclusive
CCN(CC)CCCC(C)NC(=O)c1ccc(C(F)(F)F)cc1 (configuration not stated)	none
CCC(CC)c1nnc(NC(=O)Oc2ccccc2)s1	BoNT F protease 42.5
FC(F)(F)c1cc(-c2ccco2)nc(-n2nc(C(F)(F)F)cc2C2CC2)n1	Bead autofluor 20606
Cc1ccc(C(O)c2ccc(-n3ccnc3)cc2)cc1 (configuration not stated)	none
Cc1ccc(Nc2c([N+](=O)[O-])c(=O)n(C)c3ccccc23)cc1C	Bead autofluor 21534
Clc1ccc(-c2nnc(SCc3ccon3)o2)c(Cl)c1	none
COc1cc(C)ccc1OCC(=O)NC1CCCCCC1	none (no result: BJeLR lethal)
COc1ccc(C2=NOC(C(=O)NC3CCCCC3)C2)cc1OC (configuration not stated)	Bead autofluor 23218
COCCn1cnc2c(c1=O)c1nc3ccccc3nc1n2/N=C/c1ccc(OC)c(OC)c1	BoNT A protease inconclusive, BoNT F protease inconclusive
Cn1cccc1/C=N/NC(=O)Cc1cccs1	Anthrax LF prot 43, BoNT F protease inconclusive
CN1OC[C@@H]2CN[C@H](c3cccc(Oc4ccccc4)c3)C[C@@H]21	none (no result: BJeLR lethal)
CCCCn1c(SCC(=O)NC(C)(C)C)nnc1-c1ccco1	none
CCOc1cc(NC(=S)Nc2ccccc2OC)c(OCC)cc1NC(=O)c1ccccc1C	Bead autofluor 16184
c1ccc(Cn2c(-c3cncs3)nc3ccccc32)cc1	Bead autofluor 20700
Cc1onc(-c2ccc(Cl)cc2Cl)c1-c1csc(COc2ccccc2)n1	BoNT A protease inconclusive, BoNT F protease inconclusive
O=S(=O)(Nc1ccc2c(c1)nc1n2CCOC1)c1ccccc1	Bead autofluor 19895
Cc1cccc(CSc2nnc(N)n2-c2ccccc2)c1	Bead autofluor 22675
Cc1cc(Cl)c(S(=O)(=O)Nc2ccc3c(c2)OCO3)cc1OCC(=O)NC1CCCCC1	Bead autofluor 25458
Cc1c(Cl)cccc1NC(=O)CCC(=O)NNC(=O)c1ccccc1Cl	Bead autofluor 17035, BoNT A protease inconclusive
Cc1ccc(S(=O)(=O)NC(=O)c2cc(C)n(-c3cc(S(=O)(=O)N4CCOCC4)ccc3N3CCCC3)c2C)cc1	none
COC(=O)[C@H](C(C)C)N(Cc1ccccc1)S(=O)(=O)CCNC1CCCC1	none (no result: BJeLR lethal)
NS(=O)(=O)c1ccc(CCNC(=O)Nc2ccc(Cl)c(Cl)c2)cc1	Bead autofluor 16607
CC(=O)Nc1cccc(-c2csc(C(C)(O)c3ccc(F)c(F)c3)n2)c1 (configuration not stated)	none (no result: BJeLR lethal)
CCOc1ccc(C(=O)N(CN2CCCC2=O)c2ccc(C)cc2)cc1	none (no result: Bead autofluor, BoNT A protease, Anthrax LF prot, BoNT F protease)
Cc1ccccc1NC(=O)Cn1cccc1	none
O=[N+]([O-])/C=C/c1c(OCc2ccccc2)ccc2ccccc12	BJeLR lethal 81
O=C(NC(c1ccc(-c2ccccc2)cc1)c1cnccn1)C1CCN(Cc2ccc3c(c2)OCO3)CC1 (configuration not stated)	none (no result: BJeLR lethal)
Cc1cccc(NC(=O)CSc2nnc([C@@H](N)Cc3c[nH]c4ccccc34)o2)c1C	Bead autofluor 23387
O=C(Nc1ccc(F)cc1)NC1(C(=O)NCc2ccco2)CCCCC1	Bead autofluor 16458
Cc1c(Cl)cccc1NC(=O)CCC(=O)NNC(=O)c1ccco1	Bead autofluor 16503
O=c1oc2ccccc2cc1-c1nc(-c2cccs2)cs1	BoNT A protease 58, Anthrax LF prot 41
Cc1c(N=Cc2ccc(-c3ccc(Cl)cc3)o2)c(=O)n(-c2ccccc2)n1C	none
COc1ccccc1N1CCN(C(=O)C(C)N(c2ccc(C)cc2)S(C)(=O)=O)CC1 (configuration not stated)	none
Cc1ccc(CNCC(O)(c2ccccc2)c2ccc(F)cc2)cc1 (configuration not stated)	none
COc1ccc(C(C(=O)NC2CCCCC2)N(C(=O)CCl)c2cccc(Cl)c2)cc1 (configuration not stated)	BJeLR lethal 119
CC12CN(C(=O)c3ccc(Cl)cc3)C3(C#N)CC1CCC23C (configuration not stated)	Bead autofluor 22214, BoNT A protease inconclusive
COc1cc(/C=C2\SC(=S)N(CC(=O)Nc3ccccn3)C2=O)cc(OC)c1OC	BoNT A protease 39
CCSc1nnc([C@@H](N)Cc2ccccc2)o1	Bead autofluor 21095
Cc1ccc2nc(-c3cccc(Br)c3)c(Cc3ccccc3C(F)(F)F)n2c1	none (no result: BJeLR lethal)
COc1ccc(C(=O)Oc2ccc(F)cc2C(=O)/C=C/c2ccc(OC)c(OC)c2)cc1	none
Cc1ccc(N2CCN(C(=O)N3CCCC3)CC2)cc1C	Bead autofluor 16586
COc1ccc(NC(=O)c2cc(C3CCCCN3S(=O)(=O)c3ccc(F)cc3F)on2)c(C)c1 (configuration not stated)	none (no result: BJeLR lethal)
COCCNC(=O)C1(C)CCN(C(=O)c2ccc(SC(F)(F)F)cc2)C1 (configuration not stated)	none (no result: BJeLR lethal)
CCOc1nc(C)cc(C)c1S(=O)(=O)c1cccc(C)c1	none (no result: Bead autofluor, BoNT A protease, Anthrax LF prot, BoNT F protease)
CCCN(C)C1CN(Cc2cn(Cc3ccc(F)cc3)nn2)S(=O)(=O)C1 (configuration not stated)	none (no result: BJeLR lethal)
O=C(Nc1nc(-c2ccccn2)cs1)c1cc2ccccc2o1	none
Cc1cc(OCc2nn[nH]n2)c2c(-c3ccccc3)cc(=O)oc2c1	Bead autofluor 20272
Cc1cccc(CN(C)C)c1OC(=O)N(C)C	Bead autofluor 20578, BoNT A protease inconclusive
O=C(COC(=O)c1cc(S(=O)(=O)N2CCCCC2)ccc1Cl)NC1CCCCC1	none (no result: BJeLR lethal)
COC(=O)c1ccc(Oc2nc(Nc3ccc(C)c(C)c3)nc(N(C)C)n2)cc1	Bead autofluor 24525
O=C(N/N=C/c1ccccc1Cl)c1cccc(F)c1	Bead autofluor 16940
c1ccc2cc(OCCOCCOc3ccc4ccccc4c3)ccc2c1	none
COCCNC(=O)C(c1ccc(Cl)cc1)N(CCOC)C(=O)CCC(=O)Nc1nccs1 (configuration not stated)	none
Cc1ccc(O)c(C2=NCCNC(C(F)(F)F)=C2)c1	Bead autofluor 21465, BoNT A protease inconclusive
